Only some compounds are listed: those with a hit (about 7.5% of all), similar ones and a draw of the others.
NPC1 prom act: activates the NPC1 promoter; Potency, µM (series often up to 9.22 µM), inactives show at the highest dose activation, actives largely listed as activators; Huh7 NPC1 promoter luciferase reporter, 24 h; 2.4% of 320,000 active; AID 485313; also: % of control where 0% means no effect; nearly all actives have a fitted effect of over 60% in size
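NPC1 promoter–luciferase Huh7 cells; 24 h compound; luminescence.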
Rab9 promoter act: activates the Rab9 promoter; Potency, µM (titrated, usually from 9.22 µM), inactives show at the top dose activation, negative = inhibition, most hits filed as activators; 2.8% of 320,000 active; Huh7 Rab9 promoter-luciferase reporter, luminescence, 24 h; also: % of control where 0% means no effect; nearly all actives have a fitted effect of over 60% in size
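Stable Rab9-luc Huh7, 1500 cells/well, 2 h settle; cmpd in DMSO, 24 h, 37 °C/5% CO2; luciferase reagent 10 min RT; luminescence.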
ELG1 genotoxic: induces genotoxicity in HEK293T cells with luciferase-tagged ELG1; HEK293T ELG1-luciferase reporter, luminescence, 16 h; 1.3% of 330,000 active; Potency, µM (highest dose often 46 µM), without a hit: at the highest dose activity change, positive = activation, most hits filed as activators; also: % of control where 0% means no effect; nearly all actives have a fitted effect of over 60% in size
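Genotoxic stress is detected as increased luminescence from luciferase-tagged ELG1 in HEK293T cells, measured with ONE-Glo after a 16 hr treatment at 37 °C.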
FLuc modulator: counter-screen for miR-21 project: firefly luciferase inhibitors or activators; 6.9% of 360,000 active; Potency, µM (series often up to 57.5 µM), for the others: at the highest dose activity change, negative = inhibition, most hits filed as inhibitors; P08659; purified FLuc, Km substrates, luminescence inhibition;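 also: plate controls were vehicle for no effect and reference inhibitor for full effect; nearly all actives have a fitted effect of over 55% in size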
Target sequence (P08659 whole entry, looked up): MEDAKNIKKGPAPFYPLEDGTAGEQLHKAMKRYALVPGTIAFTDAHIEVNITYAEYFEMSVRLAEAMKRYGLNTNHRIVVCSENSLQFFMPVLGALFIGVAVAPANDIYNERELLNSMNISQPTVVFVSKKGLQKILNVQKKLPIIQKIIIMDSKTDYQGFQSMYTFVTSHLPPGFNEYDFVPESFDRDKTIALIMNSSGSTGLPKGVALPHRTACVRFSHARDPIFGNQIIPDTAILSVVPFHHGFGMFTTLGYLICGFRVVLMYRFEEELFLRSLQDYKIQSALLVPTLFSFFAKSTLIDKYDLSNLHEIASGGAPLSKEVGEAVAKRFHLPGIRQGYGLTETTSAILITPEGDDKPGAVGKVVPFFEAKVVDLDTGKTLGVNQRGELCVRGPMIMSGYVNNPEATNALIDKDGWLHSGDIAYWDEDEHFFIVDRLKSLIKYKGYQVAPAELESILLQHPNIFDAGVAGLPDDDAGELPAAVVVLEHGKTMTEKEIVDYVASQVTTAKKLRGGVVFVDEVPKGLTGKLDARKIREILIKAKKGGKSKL
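Biochemical qHTS of compounds, final roughly 60 µM downward over six points, against 10 nM purified firefly luciferase using Km concentrations of substrates (10 uM D-luciferin, 10 uM ATP) in Tris acetate pH 7.5 buffer; luminescence output.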
SMN2 splice enh: enhancers of SMN2 splice variant expression; HEK293 SMN2-luciferase splicing reporter, luminescence, 30-36 h; Potency, µM (titrated, usually from 46.1 µM), inactives show at the top dose activity change, positive = activation, usual class: activators; 2.8% of 210,000 active; also: % of control where 0% means no effect; nearly all actives have a fitted effect of over 55% in size
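HEK293 cells carry an SMN2 minigene-luciferase reporter in which exon 7 inclusion puts luciferase in frame. Cells were seeded at 2000 cells/well, attached for 10-12 hours, then exposed to compounds for 30-36 hours at 37C before ONE-Glo luminescence.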
* = called active by the depositor; ? = inconclusive; . = no result given; [ ] = another dose, or the depositor's remark. Calls follow the shape of the dose curve; as a rule, active = well fitted curve in the direction sought with a large enough effect; inconclusive = small, poorly fitted or top-dose-only effect, or another doubt; inactive = no such curve, though single readings can be large; an effect the other way counts as inactive or inconclusive. Potency is read from the fitted curve at half-maximal effect.

SMILES | NPC1 prom act | Rab9 promoter act | ELG1 genotoxic | FLuc modulator | SMN2 splice enh
C=C(C)CN=C1NN=C(c2cc(C)n(-c3ccc(C)cc3)c2C)CS1 | ? | ? | 0% | 8.5µM* | ?
Cc1ccc(-c2nc3cc(C(C)C)ccc3o2)cc1NC(=O)c1cccs1 | . | . | . | 1.9µM* | -6%
O=C(Nc1cccnc1)C1COc2ccccc2O1 (configuration not stated) | 0% | -3% | 1% | -3% | -5%
CC(C)c1ccc(/C=C/C(=O)N2CCOCC2)cc1 | 3.2µM* | 2.5µM* | ? | 9.5µM* | .
Cc1nc(NC(=O)c2cc3ccccc3o2)sc1C | -4% | ? | 0.65µM* | 1.1µM* | .
O=C(Nc1nc2nccc(-c3ccccc3)n2n1)c1ccc(F)cc1 | -6% | 11% | 1% | 1% | -24%
CC(C)COP(=O)(OCC(C)C)C(O)c1ccccc1F (configuration not stated) | -3% | 0% | 2% | -16% | -10%
CCN1CCN(Cc2nc3cc(NC(=O)COc4ccc([N+](=O)[O-])cc4)ccc3n2C)CC1 | -3% | -5% | -4% | 0% | .
O=C(N/N=C/c1ccccc1)c1n[nH]c2c1CCCC2 | 0.56µM* | 0.35µM* | ? | 3µM* | 5µM*
Cc1cc(=O)oc(C)c1C(=O)NCc1c(F)cc(F)cc1F | 2% | -2% | . | 2% | .
Cc1ccc2[nH]c3c(c2c1)CC/C(=C/c1ccccc1)C3=O | 28% | ? | ? | 4.8µM* | ?
CCc1ccc(C2=CC(c3cccc(Br)c3)n3nnnc3N2)cc1 (configuration not stated) | . | . | . | 3% | .
Fc1ccc(-n2ncc3c(N4CCCCCC4)ncnc32)cc1 | . | . | . | 0.95µM* | .
Cc1ccc(N2CS(=O)(=O)/C(=C/N(C)C)C2=O)cc1 | 2µM* | 1.3µM* | ? | 12µM* | 13µM*
O=S(=O)(Nc1ccc(-c2nc3cccnc3s2)cc1)c1cccs1 | 28% | 27% | ? | -15% | ?
Cc1oc2cc3oc(=O)c(CCC(=O)NCCC(=O)O)c(C)c3cc2c1C | -4% | 0% | 11% | 12µM* | .
C=CCNCC(=O)Nc1sc2c(c1C(=O)Nc1ccc(OC)cc1OC)CCC2 | -5% | -10% | -11% | -3% | -4%
COc1cccc(N/C(SCc2ccccc2F)=C(/C#N)C(=O)NCc2cccs2)c1 | 0% | -1% | -3% | -3% | -15%
Cc1ccc(C)c(OCCn2nnc3ccccc32)c1 | 5% | 24% | 13% | ? | .
CCC(NC(=O)c1cc(COc2cc(C)c(Cl)c(C)c2)on1)c1ccncc1 (configuration not stated) | -6% | -1% | -6% | 3% | .
O=C(Nc1cccc(-c2cn3ccccc3n2)c1)C1CC1 | 26% | 3% | ? | 13µM* | ?
Cc1nc(NC(C)C)c2cnn(CCc3ccccc3)c2n1 | 24% | ? | 15µM* | ? | 4%
Clc1cc(NCc2cccs2)ccc1N1CCOCC1 | ? | ? | 18µM* | ? | ?
O=C(NCC1CCCO1)c1sc(=S)n2c1[nH]c(=O)c1ccc(C(=O)N3CCCCC3)cc12 (configuration not stated) | -5% | 1% | -2% | 21µM* | 9%
O=C(Cn1nnc(-c2ccccc2)n1)Nc1cccc(S(=O)(=O)N2CCCC2)c1 | -1% | -11% | -1% | -21% | .
SMILES | NPC1 prom act | Rab9 promoter act | ELG1 genotoxic | FLuc modulator | SMN2 splice enh
O=C(/C=C/c1ccc2ccccc2c1)c1ccoc1 | ? | ? | 6% | 0.54µM* | -5%
Cc1ccc2nc(-c3ccc(N)cc3)sc2c1S(=O)(=O)O | . | . | . | . | 14µM*
COc1ccccc1C(=O)OCc1nc(N)nc(Nc2ccccc2C)n1 | ? | 18% | 7% | ? | ?
OCC1CCCN(C(=S)Nc2ccc(Nc3ccccc3)cc2)C1 (configuration not stated) | ? | 2µM* | ? | 9.5µM* | ?
C#CCOc1ccc(/C=C2/C(=O)ON=C2C)cc1Br | -2% | -4% | 2% | ? | .
CCOC(=O)C1CCN(C(=O)C2CCN(c3nc4ccc(OC)cc4s3)CC2)CC1 | -8% | -11% | -10% | 15µM* | -45%
COc1nc(N(C)C)nc(N(C#N)S(=O)(=O)c2ccc(C)cc2)n1 | 1% | 0% | 4% | 0% | .

High-throughput results: PubChem BioAssay, National Center for Advancing Translational Sciences (NCATS)
